According to PubChem BioAssay (NCATS):
Records with an inconclusive call do not appear. Entries that show only a call come without a potency. Activity calls are given as the source filed them. The call rests on the fitted dose curve; in most records, active means well fitted inhibition curve with a large enough effect; inconclusive means small, poorly fitted or top-dose-only effect; inactive means flat fitted curve, though single readings scatter.

Columns and labels:
Assay in all cases: qHTS profiling for inhibitors of Plasmodium falciparum proliferation (AID 504749); further: nearly all actives have a fitted effect of over 60% in size
Details in all cases: P. falciparum in erythrocytes, SYBR Green DNA, 72 h; series mostly up to 28.7 µM
[1] = system: CP201
In short: (§1)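 Infected RBCs, 0.3% parasitemia/2.5% Hct final; cpd 72 h, 37 C, 5% CO2; lysis buffer with saponin/triton/SYBR Green I, o/n RT dark; FI 485/535; norm. to artemisinin (0.29 uM) and DMSO.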

[2] = system: CP211
In short: as §1

[3] = system: CP215
In short: as §1

[4] = system: CP217
In short: as §1

[5] = system: CP238
In short: as §1

[6] = system: CP247
In short: as §1

[7] = system: CP250
In short: as §1

[8] = system: CP252
In short: as §1

[9] = system: CP237
In short: as §1

[10] = system: CP203
In short: as §1
Potency means the concentration at half of the fitted maximal effect.

Row | Compound | Potency [1] | Potency [2] | Potency [3] | Potency [4] | Potency [5] | Potency [6] | Potency [7] | Potency [8] | Potency [9] | Potency [10]
1 | O=C1[C@H]2CCCC[C@H]2C(=O)N1CCCCN1CCN(c2nsc3ccccc23)CC1 | inactive | inactive | inactive | inactive | inactive | inactive | inactive | inactive | – | –
2 | CCCN1CCCC[C@H]1C(=O)Nc1c(C)cccc1C | inactive | inactive | inactive | inactive | inactive | inactive | inactive | inactive | 6.31 µM (active) | –
3 | CN=C(NC#N)NCCSCc1csc(N=C(N)N)n1 | inactive | inactive | inactive | inactive | inactive | inactive | inactive | inactive | inactive | –
4 | CCN1CCCC1=O | inactive | inactive | inactive | inactive | inactive | inactive | inactive | inactive | inactive | –
5 | CC(C)(C(=O)c1cccnc1)c1cccnc1 | inactive | inactive | inactive | inactive | inactive | inactive | inactive | inactive | inactive | –
6 | CCOC(=O)n1ccn(C)c1=S | inactive | inactive | inactive | inactive | inactive | inactive | inactive | inactive | inactive | –
7 | CC(=O)Oc1ccc(C(c2ccc(OC(C)=O)cc2)c2ccccn2)cc1 | inactive | inactive | inactive | inactive | inactive | inactive | inactive | inactive | inactive | –
8 | CN(C(=O)CN(CCO)CC(=O)N(C)C(C)(C)Cc1ccccc1)C(C)(C)Cc1ccccc1 | inactive | inactive | inactive | – | inactive | inactive | inactive | inactive | – | –
9 | Cc1ncc(CSSCc2cnc(C)c(O)c2CO)c(CO)c1O | inactive | inactive | inactive | inactive | inactive | inactive | inactive | inactive | inactive | –
10 | CC(Cc1cccc(C(F)(F)F)c1)NCCOC(=O)c1ccccc1 (configuration not stated) | inactive | inactive | inactive | inactive | inactive | inactive | inactive | inactive | – | –
11 | COc1cc2c(cc1OC)C(C(C(=O)N(CCc1ccc(OC)c(OC)c1OC)CCc1ccc(OC)c(OC)c1OC)c1ccccc1)=NCC2 (configuration not stated) | 15.1 µM (active) | 12 µM (active) | 6.75 µM (active) | 4.47 µM (active) | 6.31 µM (active) | 4.47 µM (active) | 7.08 µM (active) | 5.01 µM (active) | 2 µM (active) | –
12 | CCCCOc1ccc(OCCCN2CCOCC2)cc1 | inactive | inactive | inactive | inactive | inactive | inactive | inactive | inactive | inactive | –
13 | CCOc1ccc(NC(=O)CC(C)O)cc1 (configuration not stated) | inactive | inactive | inactive | inactive | inactive | inactive | inactive | inactive | inactive | –
14 | CCN(CC)CCOC(=O)C(c1ccccc1)C1CCCCC1 (configuration not stated) | inactive | inactive | – | inactive | inactive | inactive | inactive | inactive | inactive | –
15 | CN1C2CCC1CC(OC(=O)c1c[nH]c3ccccc13)C2 (configuration not stated) | inactive | inactive | inactive | inactive | inactive | inactive | inactive | inactive | inactive | –
16 | CCN1CCN(c2cc3c(cc2F)c(=O)c(C(=O)O)cn3C2CC2)CC1 | inactive | inactive | inactive | inactive | inactive | inactive | inactive | inactive | – | –
17 | Cc1cc(N)c2cc(NC(=O)Nc3ccc4nc(C)cc(N)c4c3)ccc2n1 | – | 3.79 µM (active) | – | 8.91 µM (active) | 12.6 µM (active) | 12.6 µM (active) | 11.2 µM (active) | inactive | 5.01 µM (active) | 5.36 µM (active)
18 | C[C@@H](CN(C)C)CN1c2ccccc2Sc2ccccc21 | – | inactive | inactive | inactive | inactive | inactive | inactive | inactive | inactive | –
19 | CCOc1ccc(Cc2nccc3cc(OCC)c(OCC)cc23)cc1OCC | – | – | – | – | inactive | inactive | inactive | inactive | – | –
20 | C[C@@H]1CN(CCCn2c3ccccc3c3ccccc32)C[C@H](C)N1 | – | – | – | – | – | 4.47 µM (active) | – | – | 11.2 µM (active) | –
21 | CN(C)CC/C=C1\c2ccccc2Sc2ccc(Cl)cc21 | inactive | – | – | – | – | – | inactive | – | – | –
22 | CN1CCN(C(c2ccccc2)c2ccccc2)CC1 | inactive | inactive | – | inactive | inactive | inactive | inactive | inactive | – | –
23 | CC(C)(C)CC(C)(C)c1ccc(O)c(Cc2ccc(Cl)cc2Cl)c1 | – | 1.51 µM (active) | 1.69 µM (active) | 2.82 µM (active) | 1.41 µM (active) | 3.16 µM (active) | 3.16 µM (active) | 1 µM (active) | 2.51 µM (active) | 1.69 µM (active)
24 | NC(=O)C(=O)N/N=C/c1ccc([N+](=O)[O-])o1 | – | – | – | inactive | inactive | inactive | inactive | inactive | inactive | –
25 | C=C(CC)C(=O)c1ccc(OCC(=O)O)c(Cl)c1Cl | inactive | – | – | inactive | – | 10 µM (active) | 12.6 µM (active) | 12.6 µM (active) | – | –
26 | CN1CCC(=C2c3ccccc3Sc3ccccc32)CC1 | – | 13.5 µM (active) | 9.53 µM (active) | 11.2 µM (active) | 11.2 µM (active) | 7.94 µM (active) | 11.2 µM (active) | 7.08 µM (active) | 8.91 µM (active) | –

Row | Compound | Potency [1] | Potency [2] | Potency [3] | Potency [4] | Potency [5] | Potency [6] | Potency [7] | Potency [8] | Potency [9] | Potency [10]
27 | COc1cccc(CCc2ccccc2OCC(CN(C)C)OC(=O)CCC(=O)O)c1 (configuration not stated) | – | 7.57 µM (active) | 8.49 µM (active) | 7.94 µM (active) | 7.08 µM (active) | 5.62 µM (active) | 11.2 µM (active) | 8.91 µM (active) | 1.12 µM (active) | 3.38 µM (active)
28 | CCOC(=O)c1cccc(N)c1 | – | – | – | inactive | inactive | inactive | inactive | inactive | inactive | –
29 | CCCCCCCCCCOCC(O)CN (configuration not stated) | inactive | – | inactive | – | inactive | inactive | inactive | – | – | –
30 | CNCCC(Oc1ccccc1C)c1ccccc1 (configuration not stated) | inactive | inactive | – | – | – | – | inactive | inactive | inactive | –
31 | CC(C)N=C(N)/N=C(\N)Nc1ccc(Cl)cc1 | – | – | – | – | inactive | – | – | – | – | –
32 | CC(C)=CCC1C(=O)N(c2ccccc2)N(c2ccccc2)C1=O | inactive | – | 13.5 µM (active) | – | inactive | inactive | – | – | 11.2 µM (active) | –
33 | CC(C)COC(=O)c1ccc(N)cc1 | – | inactive | inactive | inactive | inactive | inactive | inactive | inactive | inactive | –
34 | O=c1c(-c2ccccc2)c1-c1ccccc1 | – | – | – | – | – | – | 11.2 µM (active) | – | – | –
35 | CNCCC=C1c2ccccc2CCc2ccccc21 | – | – | – | – | – | – | – | – | – | 7.57 µM (active)
36 | CN(C)C(=S)SC(=S)N(C)C | – | – | – | – | – | – | 11.2 µM (active) | – | 10 µM (active) | –
37 | CC(C)NC[C@@H](O)COc1cccc2ccccc12 | inactive | inactive | – | – | – | – | inactive | – | 5.01 µM (active) | –
38 | c1ccc(CNCCNCc2ccccc2)cc1 | inactive | – | – | – | – | – | inactive | – | 3.16 µM (active) | –
39 | CC(=O)c1ccc2c(c1)N(CCCN1CCC(CCO)CC1)c1ccccc1S2 | inactive | inactive | – | inactive | inactive | inactive | inactive | inactive | – | –
40 | CN(C)CCOc1ccccc1Cc1ccccc1 | inactive | – | – | – | 7.94 µM (active) | – | – | – | 3.16 µM (active) | –
41 | CCCCc1nc(Cl)c(CO)n1Cc1ccc(-c2ccccc2-c2nn[nH]n2)cc1 | – | 6.75 µM (active) | – | 12.6 µM (active) | – | – | – | 10 µM (active) | inactive | –
42 | c1ccc(-c2ccc(C(c3ccccc3)n3ccnc3)cc2)cc1 (configuration not stated) | – | 19 µM (active) | 15.1 µM (active) | 8.91 µM (active) | – | 7.94 µM (active) | – | 10 µM (active) | 8.91 µM (active) | 15.1 µM (active)
43 | CCN(CC)CCOc1ccc(C(O)(Cc2ccc(Cl)cc2)c2ccc(C)cc2)cc1 (configuration not stated) | – | – | 13.5 µM (active) | – | – | 10 µM (active) | – | – | 7.94 µM (active) | –
44 | Cc1c(C)n(Cc2ccccc2)c2ccc(C(=O)OCCN(C)C)cc12 | – | inactive | – | inactive | inactive | inactive | inactive | inactive | inactive | inactive
45 | O=C(N/N=C/c1ccccc1O)c1ccncc1 | – | – | – | 8.91 µM (active) | 8.91 µM (active) | 8.91 µM (active) | 10 µM (active) | 8.91 µM (active) | – | –
46 | COc1cc(-c2ccc(=O)[nH]n2)ccc1OC(F)F | inactive | – | – | inactive | – | – | inactive | inactive | 0.112 µM (active) | –
47 | Clc1ccc2c(c1)CCc1cccnc1C2=C1CCNCC1 | – | – | – | – | – | inactive | inactive | – | – | –
48 | OC(CCN1CCCCC1)(c1ccccc1)c1ccccc1 | inactive | inactive | – | – | – | – | inactive | – | 4.47 µM (active) | –
49 | CN1CCN(CCCN2c3ccccc3Sc3ccc(S(=O)(=O)N(C)C)cc32)CC1 | inactive | inactive | – | 3.98 µM (active) | – | – | – | inactive | 3.98 µM (active) | –
50 | Oc1ccc(Cl)cc1Sc1cc(Cl)ccc1O | inactive | inactive | – | – | inactive | inactive | inactive | inactive | inactive | –
51 | CCN(CCCc1ccccc1)CCCc1ccccc1 | inactive | – | – | inactive | – | inactive | inactive | inactive | – | –
